TGFb inhibitor: inhibitors of TGF-b signaling. HepG2 CAGA-GFP TGF-b/SMAD3 reporter, GFP fluorescence, 18 h; TGF-beta stimulated, 500 pg/mL final. Potency, µM (top dose mostly 46.1 µM), inactives show top-dose activity, negative = inhibition, most hits filed as inhibitors. hit rate 1.2% among 410,000. AID 588855; note: % is set by controls: 0 for no effect and ±100 for the full control effect; nearly all actives have a fitted effect of over 65% in size
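HEPG2 CAGA-GFP reporter cells (1000/well, DMEM with 1% FBS) received compounds, then recombinant TGF-beta at 500 pg/mL final for 18 hours at 37 degrees C. Per-cell GFP summed per well was normalised to unstimulated and stimulated DMSO controls before curve fitting.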
ATXN viability: reduces viability in counter-screen for ATXN expression inhibitors | S2 cells (HEK-293 line with an ATXN2-luciferase reporter) viability, CellTiter-Fluor protease fluorescence, 24 h | Potency, µM (highest dose often 56.7 µM), actives largely listed as cytotoxic | hit rate 0.49% among 400,000 | AID 651635; note: nearly all actives have a fitted effect of over 40% in size
HepG2 tox: counter-screen for TGF-b inhibitors: cytotoxicity in HepG2 cells | HepG2 CAGA-GFP viability, ATP luminescence, 18 h | Potency, µM (highest dose often 46.1 µM), for the others: top-dose activity change, negative = cytotoxicity, usual class: cytotoxic | hit rate 0.76% among 410,000 | AID 588856
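HepG2 CAGA-GFP cells (1000/well, DMEM with 1% FBS) received compound, then TGF-beta at 500 pg/mL final, and were incubated 18 hours at 37 degrees C. Viability was read by CellTiter-Glo luminescence. Media-only wells were set as complete cell-killing and DMSO as no toxicity.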
ATXN2 expr inh: inhibitors of ATXN2 expression; HEK-293 ATXN2-luciferase reporter, luminescence, 24 h; Potency, µM (highest dose often 57 µM), for inactives: at the top dose activity change, negative = inhibition, most hits filed as inhibitors; hit rate 0.72% among 360,000; AID 1745845; note: % is set by controls: 0 for no effect and ±100 for the full control effect; nearly all actives have a fitted effect of over 55% in size
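qHTS (up to 57 uM final) was run with 24 h compound exposure of reporter cells at 37 °C. Each well was multiplexed: SteadyGlo luminescence measured ATXN2-luciferase expression after a fluorogenic Gly-Phe-AFC viability readout (25 uM final).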
TDP1 cell CPT: DT40-hTDP1 cell growth loss with CPT | chicken DT40 Tdp1-/-;hTDP1 cells + 20 nM CPT, ATP luminescence, 48 h | Potency, µM (titrated, usually from 46.2 µM), for the others: top-dose activity change, negative = growth inhibition, hits mostly inhibitors | hit rate 12% among 420,000 | AID 686979; note: % is set by controls: 0 for no effect and ±100 for the full control effect; nearly all actives have a fitted effect of over 55% in size
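Cell growth measured by CellTiter-Glo luminescence after a minimum 48 h, 37 C compound exposure with 20 nM CPT in Tdp1-knockout DT40 cells stably expressing hTDP1, seeded 400/well; qHTS titration format.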
TDP1 cell noCPT: qHTS for Inhibitors of human tyrosyl-DNA phosphodiesterase 1 (TDP1): qHTS in cells in absence of CPT. DT40 Tdp1-/- hTDP1 cells, no CPT, ATP luminescence, 48 h. hit rate 15% among 420,000. Potency, µM (series often up to 46.2 µM), without a hit: at the top dose activity change, negative = growth inhibition, usual class: inhibitors; note: % is set by controls: 0 for no effect and ±100 for the full control effect; nearly all actives have a fitted effect of over 55% in size
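Readout: luminescence from CellTiter-Glo after 30 min in the dark at RT. Cells: DT40 Tdp1-/- with stable hTDP1, 400/well. Exposure: compounds alone, ≥48 hr, 37 °C.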
An asterisk follows results filed as active. The list is not random: actives were taken first. Their share in the collection is about 17%. Calls come from the whole dose curve; as a rule, active = well fitted curve in the direction sought with a large enough effect; inconclusive = small, poorly fitted or top-dose-only effect, or another doubt; inactive = no such curve, though single readings can be large; an effect the other way counts as inactive or inconclusive. Potency is the fitted concentration of half-maximal effect.

How did O=C(Nc1ccc(C(=O)N2CCN(c3ccccc3)CC2)cc1)c1nsc2ccccc12 do in these assays?
TGFb inhibitor: 28%; HepG2 tox: -38%; TDP1 cell CPT: inconclusive; TDP1 cell noCPT: inconclusive

What do the screens show for `COc1ccc(-c2nn(-c3ccccc3)cc2CNCCN2CCOC2=O)c(F)c1`?
TGFb inhibitor: 3%; ATXN viability: inactive; HepG2 tox: -7%; ATXN2 expr inh: 7%; TDP1 cell CPT: inconclusive; TDP1 cell noCPT: inconclusive

How did COc1ccc(C(=O)c2ccc(Br)cc2)c(OC)c1OC do in these assays?
TGFb inhibitor: -10%; ATXN viability: inactive; HepG2 tox: -3%; ATXN2 expr inh: 17%; TDP1 cell CPT: -6%; TDP1 cell noCPT: -25%

What do the screens show for `CCc1nc(C)cn1S(=O)(=O)c1cc(Cl)c(OC)cc1Cl`?
TGFb inhibitor: inconclusive; ATXN viability: inactive; HepG2 tox: -24%; ATXN2 expr inh: -19%; TDP1 cell CPT: inconclusive; TDP1 cell noCPT: inconclusive

Results for O=C(NCc1ccc2c(c1)OCO2)c1nnc(Cc2ccc(F)cc2)o1 ?
TGFb inhibitor: inconclusive; ATXN viability: inactive; HepG2 tox: -21%; ATXN2 expr inh: -3%; TDP1 cell CPT: 1%; TDP1 cell noCPT: -11%

Results for O=C(NCC1CCN(c2ccc(S(=O)(=O)N3CCOCC3)cc2)CC1)c1cccc(Cl)c1 ?
TGFb inhibitor: -16%; ATXN viability: inactive; HepG2 tox: -4%; ATXN2 expr inh: -29%; TDP1 cell CPT: inconclusive; TDP1 cell noCPT: 12µM*

What do the screens show for `COc1ccc(NC(=O)C2=C(C)C(=O)OC23CCC(C)CC3)cc1Cl` (stereo not given)?
TGFb inhibitor: -2%; ATXN viability: inactive; HepG2 tox: -18%; ATXN2 expr inh: -12%; TDP1 cell CPT: inconclusive; TDP1 cell noCPT: inconclusive

How did COc1ccc(S(=O)(=O)c2c(Nc3c(C)cccc3C)sc(C(=O)c3ccc(F)cc3)c2N)cc1 do in these assays?
TGFb inhibitor: inconclusive; ATXN viability: inconclusive; HepG2 tox: -3%; ATXN2 expr inh: -14%; TDP1 cell CPT: 5.8µM*; TDP1 cell noCPT: 5.2µM*

What do the screens show for `CCOC1=C2[C@H](c3ccccc3Cl)N(S(=O)(=O)c3ccc(C)cc3)C[C@H]2C(C#N)(C#N)C(C#N)(C#N)C1`?
TGFb inhibitor: inconclusive; ATXN viability: inactive; HepG2 tox: -41%; ATXN2 expr inh: 8%; TDP1 cell CPT: 4.6µM*; TDP1 cell noCPT: 9.2µM*

How did CCOc1ccc(N(CC(=O)Nc2cc(Cl)ccc2C)S(C)(=O)=O)cc1 do in these assays?
TGFb inhibitor: -30%; ATXN viability: inactive; HepG2 tox: -4%; ATXN2 expr inh: -19%; TDP1 cell CPT: inconclusive; TDP1 cell noCPT: 23µM*

How did CC(=O)Nc1ccc(C=NNC(=O)CCCC(=O)NN=Cc2ccc(NC(C)=O)cc2)cc1 do in these assays?
TGFb inhibitor: -7%; ATXN viability: inactive; HepG2 tox: -34%; ATXN2 expr inh: 1%; TDP1 cell CPT: -1%; TDP1 cell noCPT: -4%

What do the screens show for `O=[N+]([O-])c1cc(-c2n(-c3ccccn3)c3ccccc3[n+]2-c2ccccn2)ccc1Cl`?
TGFb inhibitor: -18%; ATXN viability: inactive; HepG2 tox: -18%; ATXN2 expr inh: inconclusive; TDP1 cell CPT: 16µM*; TDP1 cell noCPT: 23µM*

What do the screens show for `CCOC(=O)c1c(NC(=O)CN2C(=O)NC3(CCCCCC3)C2=O)sc(C)c1-c1ccc(C)cc1`?
TGFb inhibitor: -25%; ATXN viability: inactive; HepG2 tox: 2%; ATXN2 expr inh: -15%; TDP1 cell CPT: 23µM*; TDP1 cell noCPT: 16µM*

Source: PubChem
